Measured values reported in PubChem BioAssay (NCI).
The panel holds about 79,000 compounds, 15% with a hit somewhere; the sample as a whole holds those more often. Cut-off read from the data, not from the text of the source: active = growth inhibition above about 70%; inactive = the rest.

Experiments:
[1] = NCI Yeast Anticancer Drug Screen. Data for the rad50 strain (AID 155);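 note: 0% = growth of vehicle-only cultures of the same strain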; conditions: S. cerevisiae rad50 strain growth inhibition; at 50.0 µM; stronger effect = higher value
In short: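 DNA repair mutant yeast, compound exposure, growth read-out; inhibition is taken relative to vehicle.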

[2] = NCI Yeast Anticancer Drug Screen. Data for the mec2-1 strain (AID 157); conditions: S. cerevisiae mec2-1 strain, at 50.0 µM, stronger effect = higher value
In short: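 mec2-1 yeast strain, carrying an alteration in DNA damage repair or cell cycle control, was exposed to compounds; growth inhibition was measured relative to vehicle-treated controls.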

[3] = NCI Yeast Anticancer Drug Screen. Data for the sgs1 mgt1 strain (AID 161);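 note: 0% = growth of cultures given vehicle only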; conditions: S. cerevisiae sgs1 mgt1 strain, at 50.0 µM, stronger effect = higher value
In short: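 Percent growth inhibition was derived by comparing compound-exposed mutant yeast with vehicle-exposed cultures. The strain carries alterations in DNA damage repair.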

[4] = NCI Yeast Anticancer Drug Screen. Data for the cln2 rad14 strain (AID 165);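 note: 0% = growth equal to vehicle treated cultures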; conditions: S. cerevisiae cln2 rad14 strain, at 50.0 µM, stronger effect = higher value
In short: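 Yeast carrying cln2 and rad14 alterations (cell cycle control and DNA damage repair) were exposed to compounds. Growth inhibition was measured against vehicle-treated controls.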

[5] = NCI Yeast Anticancer Drug Screen. Data for the bub3 strain (AID 167); conditions: S. cerevisiae bub3 mutant strain, at 50.0 µM, stronger effect = higher value
In short: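 In this screen, a yeast mutant lacking normal mitotic checkpoint function is challenged with compound. Relative growth versus vehicle gives the inhibition value.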

[6] = NCI Yeast Anticancer Drug Screen. Data for the mlh1 rad18 strain (AID 175); conditions: S. cerevisiae mlh1 rad18 strain growth inhibition; at 50.0 µM; stronger effect = higher value
In short: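 Growth inhibition of the yeast strain was measured after compound exposure and expressed relative to vehicle-treated controls. The strain carries defined defects in DNA damage repair.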

Measured: growth inhibition

c1cc[c]([Hg][S]c2nc3ccccc3s2)cc1
inactive: [1] -22.4% | [2] -7.1% | [3] -6.05% | [4] -37.3% | [5] -5.15% | [6] -5.1%

NC(=O)C[N+](=O)[O-]
inactive: [1] -16.9% | [2] 17% | [3] -11.4% | [4] 11% | [5] -2.35% | [6] -2.2%

CCCCC1(CCSC(=S)OCC)C(=O)NC(=O)NC1=O
inactive: [1] 12.6% | [2] -12.1% | [3] 1.55% | [4] -36.4% | [5] -2.7% | [6] -11.8%

N[C@@H](Cc1ccc2oc3cc(=O)c4ccccc4c-3nc2c1)C(=O)O
inactive: [1] 26% | [2] 32.9% | [3] 10% | [4] 39.2% | [5] 28.8% | [6] 35%

O=NNc1ncc([N+](=O)[O-])cn1
inactive: [1] -1.05% | [2] 5.35% | [3] -5.9% | [4] -23.4% | [5] -5% | [6] -8.4%

CCCC[N+]1(C)CCCC1c1cccnc1 (stereo not given)
inactive: [1] -15.5% | [2] -7.1% | [3] 5.3% | [4] -10.2% | [5] -10.8% | [6] -7.85%

O=c1n(Cc2ccccc2)c2ccccc2n1CC1CS1 (stereo not given)
inactive: [1] 55.5% | [2] 21.4% | [3] 62.9% | [4] 4.75% | [5] 15.8% | [6] 31.1%

C[C@@H]1C[C@@H](O)[C@]2(O)O[C@@H]3C[C@@]4(C=O)[C@@H](CC[C@@H]5[C@@H]4CC[C@]4(C)[C@@H](C6=CC(=O)OC6)CC[C@]54O)C[C@H]3O[C@@H]2O1
inactive: [1] -7.25% | [2] -16.6% | [3] 27.4% | [4] -4.55% | [5] -15.2% | [6] -96.5%

CCCCCC1(C(C)C)C(=O)NC(=O)NC1=O
inactive: [1] 3.1% | [2] 8.65% | [3] 1.5% | [4] 15.3% | [5] -0.6% | [6] 6.35%

NC(N)=NC(N)=Nc1ccc(Cl)cc1
inactive: [1] 0.9% | [2] -2.65% | [3] 3.45% | [4] 2.8% | [5] -1.9% | [6] -1.55%

CC1(C[N+](C)(C)C)COC(C)(C)O1 (stereo not given)
inactive: [1] -3.95% | [2] 11.6% | [3] 5.25% | [4] -2.85% | [5] 5.3% | [6] 3.95%

Nc1ccc(C(=O)N/N=C/c2ccc(N(CCBr)CCBr)cc2)cc1
inactive: [1] 42.9% | [2] 22.4% | [3] 25.5% | [4] 1.95% | [5] 5.3% | [6] 54.2%

O=c1ccn(C2OC(CO)C(O)C2[Se]c2ccccc2)c(=O)[nH]1 (stereo not given)
inactive: [1] 4% | [2] -9.45% | [3] 16.8% | [4] 6.05% | [5] 7.2% | [6] 27.1%

c1cc2c(cc1NC1=NCCO1)OCO2
inactive: [1] -23.2% | [2] -18.8% | [3] -3.65% | [4] 0.7% | [5] -13.8% | [6] -25.2%

CC(=O)Oc1ccc(CCN(C)C2CC3CCC2(C)C3(C)C)cc1OC(C)=O (stereo not given)
inactive: [1] 51.4% | [2] 21.4% | [3] 46.2% | [4] -11.2% | [5] 6.1% | [6] 41%

O=C(Cl)C(Br)Cc1ccccc1 (stereo not given)
inactive: [1] 11.9% | [2] -19.4% | [3] 0.95% | [4] 7% | [5] 28.6% | [6] 2.1%

CN(C)C(=O)C(CC[N+](C)(C)C)(c1ccccc1)c1ccccc1
inactive: [1] 8.65% | [2] 5.5% | [3] 5.55% | [4] 24.7% | [5] -3.9% | [6] -10.1%

Cc1nccc2c1[nH]c1ccccc12
inactive: [1] 6.5% | [2] 5.7% | [3] -15.4% | [4] -5.65% | [5] 2.5% | [6] 2.3%

O=C(c1ccccc1)C1CN(C2CCCC2)C1c1ccccc1 (stereo not given)
inactive: [1] -10.2% | [2] 7.6% | [3] -1.55% | [4] -27.3% | [5] 10.4% | [6] 16.1%

Oc1ccccc1C=NC1CCCCC1N=Cc1ccccc1O.[Ni] (stereo not given)
inactive: [1] 18.7% | [2] 4.05% | [3] 7.9% | [4] -8.6% | [5] -0.55% | [6] -10.4%
